The panel holds about 83,000 compounds, 20% with a hit somewhere; the sample as a whole holds those more often.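 Compound tested at a single concentration for 48 hours in 96-well plates; a percent growth value below 10 was scored as active.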 Activity calls are given as the source filed them.

The test system of the first assay is MDA-MB-435 melanoma. The assay can be described thus: NCI-60 one-dose screen, 48 h (100 = growth as untreated, 0 = no growth, -100 = all killed). The conditions noted are these: 10 µM unless noted.
For `Cc1ccc(C2CC(c3cccc(Nc4ccncc4)c3)=NN2c2ccc(Cl)cc2)cc1` (configuration not stated), the growth was -84.7% (active).

For the compound `COc1cc(NCCCN(CC(C)C)C2CCCC2)c2ncccc2c1`, the growth is 89.2% (inactive).

Take `COc1ccc(Cn2nc3c(c2-c2cc(OC)c(OC)c(OC)c2)-c2oncc2CC3)cc1`: the growth was 0.861% (active).

Regarding `O=S(=O)(c1ccc(N/N=C\c2ccccc2)cc1)c1ccc(N/N=C/c2ccccc2)cc1`, the growth is 68.8% (inactive).

As for `CC1(C)[C@H](O)CC[C@]2(C)[C@@H]1CC[C@@]13C[C@@H](CC[C@H]12)[C@@](O)(CO)C3`, the growth is 107% (inactive).

As for `COc1ccccc1OCC(=O)N1CCCCCC1`, the growth was 101% (inactive).

Regarding `Cc1c2c(cc[n+]1Cc1ccccc1)c1ccc(OCc3ccccc3)cc1n2Cc1ccccc1`, the growth is -93.8% (active).

For the compound `CCn1cc(C2NC(=O)c3ccccc3N2)c2cccc(C)c21` (configuration not stated), the growth was -31.9% (active).

Take `O=C(Cc1ccc(/C=C/C(=O)c2ncc[nH]2)cc1)Nc1ccc(C(F)(F)F)cc1`: the growth was -1.95% (active).

Turning to `COc1cccc(C(Cc2ccccc2)Nc2ccccc2)c1OC` (configuration not stated), the growth is 105% (inactive).

Regarding `CCCCCCC/C=C/[C@H]1O[C@]2(O)C(=O)C=C3C[C@@H](O[C@@H]4O[C@H](CO)[C@@H](O)C(O)[C@@H]4O)C[C@@H]3[C@H]2C=C1C` (some centres not stated), the growth is -19.9% (active).

For `CCOC(=O)N1CCc2c(sc3nc4nc[nH]n4c(=O)c23)C1`, the growth was 103% (inactive).

`Cc1nccc2c3ccc(OCc4cn(-c5ccc(Cl)cc5)nn4)cc3n(CCCc3ccccc3)c12`: the growth is 27.8% (inactive).

Regarding `O=C1Nc2c(ccc(Cl)c2Cl)/C1=C/c1ccc(O)cc1`, the growth is 101% (inactive).

As for `C[C@@H]1CN(Cc2ccc(/C=C/c3n[nH]c4ccc5nc(-c6cn[nH]c6C(F)(F)F)c6c(c5c34)CCCC6)cc2)C[C@H](C)O1`, the growth is 46.7% (inactive).

Regarding `COc1ccc(C(=O)c2cc3c(N)c(C(=O)Nc4cccc(OC)c4)sc3nc2C)cc1`, the growth is -14.3% (active).

As for `COc1ccc(/C(=C\c2ccccc2)C(=O)O)cc1OC`, the growth is 106% (inactive).

As for `C[C@]12CCc3nc(Nc4cccc(O)c4)sc3C1=CC[C@@H]1[C@@H]2CC[C@]2(C)/C(=N\NC(N)=S)CC[C@@H]12`, the growth is 5.53% (active).

In the case of `COc1ccc(-c2c(-c3ccccc3)noc2N)cc1OC`, the growth was 91% (inactive).

Turning to `COc1cc(-c2nc3occn3c2-c2ccnc(NCCNS(=O)(=O)c3ccc(Cl)cc3)n2)ccc1F`, the growth is 62.2% (inactive).

As for `COc1cc(CCNc2nc3cc(N)cc(N)c3nc2-c2ccccc2)cc(OC)c1`, the growth was -56.8% (active).

In the case of `CCC(=O)c1ccc(O)c(OC)c1`, the growth was 114% (inactive).

`N#Cc1ccc(-c2ccc3c(c2)NC(=O)/C3=C\c2ccc[nH]2)cc1`: the growth is 102% (inactive).

With `C=C(C)[C@@H]1CC[C@]2(CO)CC[C@]3(C)[C@H](CC[C@@H]4[C@@]5(C)CCCNC(C)(C)[C@@H]5CC[C@]43C)[C@@H]12`, the growth was 13.5% (inactive).

As for `CC(=O)c1c(C)[nH]c(-c2nc3ccc(N4CCN(C)CC4)cc3[nH]2)c1-c1ccccc1`, the growth was 19.8% (inactive).

As for `CC[C@H](C)[C@@H]1NC(=O)[C@H](Cc2ccc(O)cc2)N(C)C(=O)[C@H](Cc2ccccc2)NC(=O)CN(C)C(=O)[C@@H]2CCCN2C(=O)[C@@H](Cc2ccccc2)N(C)C(=O)[C@H](CC(C)C)NC1=O`, the growth is -46.3% (active).

For the compound `NC(=O)c1cccc(-c2cc(C(N)=O)ccc2Cl)c1`, the growth is -27.6% (active).

`N#C/C(=C\c1ccc(Br)cc1)n1nnc2cccc(F)c21`: the growth is -18% (active).

Take `CN1CCN(C(=O)OCc2nc3c(N4CCOCC4)nc(-c4ccccc4)nc3n2C)CC1`: the growth was -84.1% (active).

The subject of the next assay is SW-620 colon. Described as above. The conditions noted are these: 10 µM unless noted.
In the case of `C=C(C)[C@@H]1CC[C@]2(C=O)CC[C@]3(C)[C@H](CC[C@@H]4[C@@]5(C)CCCNC(C)(C)[C@@H]5CC[C@]43C)[C@@H]12`, the growth is -31.4% (active).

`COc1cc(OC)cc(C2C3=C(COC3=O)Nc3cc(OC)ccc32)c1` (configuration not stated): the growth is 26.6% (inactive).

Turning to `CN1CCN(C(=O)[C@]2(C)CC[C@]3(C)CC[C@]4(C)C(=CC(=O)[C@@H]5[C@@]6(C)CCC(=O)NC(C)(C)[C@@H]6CC[C@]54C)[C@@H]3C2)CC1`, the growth is 96.4% (inactive).

Take `COc1cc(C2CC(c3cccc(Nc4ccncc4)c3)=NN2c2cc(Cl)cc(Cl)c2)cc(OC)c1OC` (configuration not stated): the growth is -62.6% (active).

As for `COc1ccc(-c2ncc(-c3ccccc3)[nH]2)cc1OC`, the growth was 108% (inactive).

As for `CC(C)(C)OC(=O)N1C/C(=C\c2ccoc2)C(=O)/C(=C/c2ccoc2)C1`, the growth was 56.8% (inactive).

In the case of `Cc1ccc2nc3c(cc2c1)CSc1nnc(-c2ccc[nH]c2=S)n1N3`, the growth was 102% (inactive).

For `COc1ccc(Nn2c(SCC(=O)Nc3nc(-c4ccc(Cl)cc4)cs3)nc(C)c2C)cc1`, the growth is 75.2% (inactive).

Turning to `C=C(C)[C@@H]1CC[C@]2(C(=O)NCCCN(CCC#N)CCC#N)CC[C@]3(C)[C@H](CC[C@@H]4[C@@]5(C)CCC(=O)C(C)(C)[C@@H]5CC[C@]43C)[C@@H]12`, the growth was 101% (inactive).

Consider `Cc1ccc(C2CC(c3cccc(Nc4ccncc4)c3)=NN2c2ccc(Cl)cc2)cc1` (configuration not stated), for which the growth is -46.9% (active).

With `COc1cc(NCCCN(CC(C)C)C2CCCC2)c2ncccc2c1`, the growth was 41.4% (inactive).

For `COc1ccc(Cn2nc3c(c2-c2cc(OC)c(OC)c(OC)c2)-c2oncc2CC3)cc1`, the growth is 86% (inactive).

For `O=S(=O)(c1ccc(N/N=C\c2ccccc2)cc1)c1ccc(N/N=C/c2ccccc2)cc1`, the growth was 74% (inactive).

As for `CC1(C)[C@H](O)CC[C@]2(C)[C@@H]1CC[C@@]13C[C@@H](CC[C@H]12)[C@@](O)(CO)C3`, the growth is 108% (inactive).

In the case of `COc1ccccc1OCC(=O)N1CCCCCC1`, the growth was 100% (inactive).

Regarding `Cc1c2c(cc[n+]1Cc1ccccc1)c1ccc(OCc3ccccc3)cc1n2Cc1ccccc1`, the growth is -88.1% (active).

Consider `CCn1cc(C2NC(=O)c3ccccc3N2)c2cccc(C)c21` (configuration not stated), for which the growth was 24.7% (inactive).

For `O=C(Cc1ccc(/C=C/C(=O)c2ncc[nH]2)cc1)Nc1ccc(C(F)(F)F)cc1`, the growth is -16.1% (active).

As to `COc1cccc(C(Cc2ccccc2)Nc2ccccc2)c1OC` (configuration not stated), the growth is 95.1% (inactive).

`CCCCCCC/C=C/[C@H]1O[C@]2(O)C(=O)C=C3C[C@@H](O[C@@H]4O[C@H](CO)[C@@H](O)C(O)[C@@H]4O)C[C@@H]3[C@H]2C=C1C` (some centres not stated): the growth is -28.5% (active).

On to `CCOC(=O)N1CCc2c(sc3nc4nc[nH]n4c(=O)c23)C1`, for which the growth is 102% (inactive).

In the case of `Cc1nccc2c3ccc(OCc4cn(-c5ccc(Cl)cc5)nn4)cc3n(CCCc3ccccc3)c12`, the growth was 12.9% (inactive).

Consider `O=C1Nc2c(ccc(Cl)c2Cl)/C1=C/c1ccc(O)cc1`, for which the growth is 79.1% (inactive).

`C[C@@H]1CN(Cc2ccc(/C=C/c3n[nH]c4ccc5nc(-c6cn[nH]c6C(F)(F)F)c6c(c5c34)CCCC6)cc2)C[C@H](C)O1`: the growth is -16.6% (active).

`COc1ccc(C(=O)c2cc3c(N)c(C(=O)Nc4cccc(OC)c4)sc3nc2C)cc1`: the growth was 30.1% (inactive).

Turning to `COc1ccc(/C(=C\c2ccccc2)C(=O)O)cc1OC`, the growth was 97.4% (inactive).

Turning to `C[C@]12CCc3nc(Nc4cccc(O)c4)sc3C1=CC[C@@H]1[C@@H]2CC[C@]2(C)/C(=N\NC(N)=S)CC[C@@H]12`, the growth is -50% (active).

`COc1ccc(-c2c(-c3ccccc3)noc2N)cc1OC`: the growth was 118% (inactive).

As to `COc1cc(-c2nc3occn3c2-c2ccnc(NCCNS(=O)(=O)c3ccc(Cl)cc3)n2)ccc1F`, the growth is 109% (inactive).

As for `COc1cc(CCNc2nc3cc(N)cc(N)c3nc2-c2ccccc2)cc(OC)c1`, the growth was -56.7% (active).

Regarding `CCC(=O)c1ccc(O)c(OC)c1`, the growth is 101% (inactive).

Consider `N#Cc1ccc(-c2ccc3c(c2)NC(=O)/C3=C\c2ccc[nH]2)cc1`, for which the growth is 102% (inactive).

As to `C=C(C)[C@@H]1CC[C@]2(CO)CC[C@]3(C)[C@H](CC[C@@H]4[C@@]5(C)CCCNC(C)(C)[C@@H]5CC[C@]43C)[C@@H]12`, the growth is -66.5% (active).

For the compound `CC(=O)c1c(C)[nH]c(-c2nc3ccc(N4CCN(C)CC4)cc3[nH]2)c1-c1ccccc1`, the growth was 54.8% (inactive).

On to `CC[C@H](C)[C@@H]1NC(=O)[C@H](Cc2ccc(O)cc2)N(C)C(=O)[C@H](Cc2ccccc2)NC(=O)CN(C)C(=O)[C@@H]2CCCN2C(=O)[C@@H](Cc2ccccc2)N(C)C(=O)[C@H](CC(C)C)NC1=O`, for which the growth was 3.59% (active).

On to `NC(=O)c1cccc(-c2cc(C(N)=O)ccc2Cl)c1`, for which the growth is 21.1% (inactive).

`N#C/C(=C\c1ccc(Br)cc1)n1nnc2cccc(F)c21`: the growth is -48% (active).

Regarding `CN1CCN(C(=O)OCc2nc3c(N4CCOCC4)nc(-c4ccccc4)nc3n2C)CC1`, the growth was -46.4% (active).

(Values after PubChem BioAssay (NCI).)
